According to PubChem BioAssay AID1159580 (chemical genetic matrix, 2015):
Hit rate of the full screen: of about 5,500 compounds, about 2,000 (36%) were called active. Another 18% or so got no clear call; they are omitted. No stated cut-off is given here; in the data, active means normalized growth mostly below about 0.91 (no sharp cut-off); inconclusive means no clear call, values can overlap the other calls; inactive means mostly above about 0.92. The list shows a part of the results.

Assay: chemical genetic growth profiling, strain panel (AID 1159580);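 further: tested at 20 µM; growth read once vehicle control cultures reached saturation at 30 °C; 1 = growth at the plate median or of vehicle wells; lower values mean less growth of the strain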
Settings: growth OD

Measured: normalized growth

CC(=O)N=c1sc(S(N)(=O)=O)nn1C
inactive: S. cerevisiae deletion strains, locus YJR075W, strain HOC1, active compounds read low 1 | S. cerevisiae deletion strains, locus YKL009W, strain mrt4, active compounds read low 1 | S. cerevisiae deletion strains, locus YKL068W, active compounds read low 1 | S. cerevisiae deletion strains, locus YKL085W, strain MDH1 (second series), active compounds read low 1.01 | S. cerevisiae deletion strains, locus YKL085W, strain MDH1, active compounds read low 1.01 | S. cerevisiae deletion strains, locus YKL160W, strain elf1, active compounds read low 1.01 | S. cerevisiae deletion strains, locus YKL190W, strain CNB1, active compounds read low 1.01 | S. cerevisiae deletion strains, locus YKR001C, strain vps1, active compounds read low 0.998 | S. cerevisiae deletion strains, locus YKR026C, strain gcn3, active compounds read low 1.01 | S. cerevisiae deletion strains, locus YKR091W, strain srl3, active compounds read low 1 | S. cerevisiae deletion strains, locus YLL001W, strain dnm1, active compounds read low 1.01 | S. cerevisiae deletion strains, locus YLL026W, active compounds read low 1.01 | S. cerevisiae deletion strains, locus YLL041C, strain sdh2, active compounds read low 1.01 | S. cerevisiae deletion strains, locus YLR027C, strain aat2, active compounds read low 1.01 | S. cerevisiae deletion strains, locus YLR039C, strain RIC1, active compounds read low 1.02 | S. cerevisiae deletion strains, locus YLR058C, strain SHM2, active compounds read low 1.01 | S. cerevisiae deletion strains, locus YLR102C, strain apc9, active compounds read low 1 | S. cerevisiae deletion strains, locus YLR113W, strain HOG1, active compounds read low 1.07 | S. cerevisiae deletion strains, locus YLR221C, strain rsa3, active compounds read low 1 | S. cerevisiae deletion strains, locus YLR258W, strain gsy2, active compounds read low 1.01 | S. cerevisiae deletion strains, locus YLR262C, strain YPT6 (second series), active compounds read low 1.02 | S. cerevisiae deletion strains, locus YLR262C, strain YPT6, active compounds read low 1.04 | S. cerevisiae deletion strains, locus YLR268W, strain sec22, active compounds read low 1 | S. cerevisiae deletion strains, locus YLR320W, strain mms22, active compounds read low 1.04 | S. cerevisiae deletion strains, locus YLR330W, strain CHS5, active compounds read low 1.01 | S. cerevisiae deletion strains, locus YLR342W, strain FKS1 (second series), active compounds read low 1.08 | S. cerevisiae deletion strains, locus YLR342W, strain FKS1, active compounds read low 1.02 | S. cerevisiae deletion strains, locus YLR357W, strain rsc2, active compounds read low 1.03 | S. cerevisiae deletion strains, locus YLR370C, strain arc18, active compounds read low 1.01 | S. cerevisiae deletion strains, locus YLR371W, strain rom2, active compounds read low 1.02 | S. cerevisiae deletion strains, locus YLR384C, strain iki3, active compounds read low 1 | S. cerevisiae deletion strains, locus YLR418C, strain cdc73, active compounds read low 1.04 | S. cerevisiae deletion strains, locus YML016C, strain PPZ1, active compounds read low 1.01 | S. cerevisiae deletion strains, locus YML032C, strain rad52, active compounds read low 0.993 | S. cerevisiae deletion strains, locus YML120C, strain ndi1, active compounds read low 1 | S. cerevisiae deletion strains, locus YML124C, strain tub3, active compounds read low 1.01 | S. cerevisiae deletion strains, locus YMR058W, strain fet3, active compounds read low 1.01 | S. cerevisiae deletion strains, locus YMR078C, strain ctf18, active compounds read low 1.01 | S. cerevisiae deletion strains, locus YMR125W, strain sto1, active compounds read low 1.01 | S. cerevisiae deletion strains, locus YMR129W, active compounds read low 1.01 | S. cerevisiae deletion strains, locus YMR205C, strain PFK2, active compounds read low 1.01 | S. cerevisiae deletion strains, locus YMR223W, strain ubp8, active compounds read low 1.03 | S. cerevisiae deletion strains, locus YMR231W, strain pep5, active compounds read low 1.01 | S. cerevisiae deletion strains, locus YMR307W, strain GAS1, active compounds read low 1.03 | S. cerevisiae deletion strains, locus YNL067W, strain RPL9B, active compounds read low 0.988 | S. cerevisiae deletion strains, locus YNL071W, strain lat1, active compounds read low 1.01 | S. cerevisiae deletion strains, locus YNL128W, strain TEP1, active compounds read low 1.04 | S. cerevisiae deletion strains, locus YNL153C, strain GIM3, active compounds read low 0.979 | S. cerevisiae deletion strains, locus YNL183C, strain NPR1, active compounds read low 0.984 | S. cerevisiae deletion strains, locus YNL209W, strain ssb2, active compounds read low 1.01 | S. cerevisiae deletion strains, locus YNL233W, strain BNI4, active compounds read low 0.967 | S. cerevisiae deletion strains, locus YNL248C, strain rpa49, active compounds read low 1.02 | S. cerevisiae deletion strains, locus YNL250W, strain rad50, active compounds read low 1.04 | S. cerevisiae deletion strains, locus YNL271C, strain bni1, active compounds read low 1 | S. cerevisiae deletion strains, locus YNL298W, strain CLA4, active compounds read low 1.01 | S. cerevisiae deletion strains, locus YNL307C, strain MCK1, active compounds read low 1.02 | S. cerevisiae deletion strains, locus YNL322C, strain KRE1 (second series), active compounds read low 1.01 | S. cerevisiae deletion strains, locus YNR049C, strain mso1, active compounds read low 1.01 | S. cerevisiae deletion strains, locus YNR052C, strain pop2, active compounds read low 1.02 | S. cerevisiae deletion strains, locus YOL006C, strain TOP1, active compounds read low 0.974 | S. cerevisiae deletion strains, locus YOL012C, strain htz1 1.13 | S. cerevisiae deletion strains, locus YOL147C, strain pex11, active compounds read low 1.01 | S. cerevisiae deletion strains, locus YOR001W, strain rrp6, active compounds read low 1.01 | S. cerevisiae deletion strains, locus YOR061W, strain CKA2, active compounds read low 1.01 | S. cerevisiae deletion strains, locus YOR069W, strain VPS5, active compounds read low 1.01 | S. cerevisiae deletion strains, locus YOR070C, strain gyp1, active compounds read low 1.02 | S. cerevisiae deletion strains, locus YOR080W, strain dia2, active compounds read low 1.02 | S. cerevisiae deletion strains, locus YOR083W, strain WHI5, active compounds read low 1.01 | S. cerevisiae deletion strains, locus YOR106W, strain vam3, active compounds read low 1.01 | S. cerevisiae deletion strains, locus YOR136W, strain idh2, active compounds read low 0.997 | S. cerevisiae deletion strains, locus YOR144C, strain elg1, active compounds read low 0.997 | S. cerevisiae deletion strains, locus YOR184W, strain ser1, active compounds read low 1.02 | S. cerevisiae deletion strains, locus YOR231W, strain MKK1, active compounds read low 1.08 | S. cerevisiae deletion strains, locus YOR265W, strain rbl2, active compounds read low 1.01 | S. cerevisiae deletion strains, locus YOR270C, strain vph1, active compounds read low 1.02 | S. cerevisiae deletion strains, locus YOR290C, strain snf2, active compounds read low 1.03 | S. cerevisiae deletion strains, locus YOR316C, strain cot1, active compounds read low 1 | S. cerevisiae deletion strains, locus YPL051W, strain arl3, active compounds read low 1.01 | S. cerevisiae deletion strains, locus YPL055C, strain LGE1, active compounds read low 0.939 | S. cerevisiae deletion strains, locus YPL078C, strain atp4, active compounds read low 1.01 | S. cerevisiae deletion strains, locus YPL106C, strain sse1, active compounds read low 1.03 | S. cerevisiae deletion strains, locus YPL240C, strain hsp82, active compounds read low 1.01 | S. cerevisiae deletion strains, locus YPL241C, strain CIN2, active compounds read low 1.01 | S. cerevisiae deletion strains, locus YPL256C, strain CLN2, active compounds read low 1.08 | S. cerevisiae deletion strains, locus YPR119W, strain clb2, active compounds read low 1 | S. cerevisiae deletion strains, locus YPR141C, strain kar3, active compounds read low 1.01 | S. cerevisiae deletion strains, locus YPR163C, strain tif3, active compounds read low 1.01 | S. cerevisiae deletion strains, locus YPR167C, strain met16, active compounds read low 1 | S. cerevisiae deletion strains, strain wtn01, active compounds read low 1 | S. cerevisiae strains, strain wild type, active compounds read low 1
